# Source: the supplement of paper PMC9135407
# Values joined by “and” are separate entries in the source; they are usually repeats but may differ in a detail not shown here. Equal entries are not always repeated. Structures can show the parent of a compound that is named as a salt. Out of some 5,800 compounds screened, about 620 (11%) showed activity. For the sample, actives were picked, then their nearest neighbours and some compounds at random. Unmarked numbers belong to inactive results.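 How the source made its calls: active = score above a cut-off or among the top three wells of a plate; in these data no inactive exceeds 0.85.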
# Test system: primary human hepatic stellate cells (donor 1)
# Assay: scaled lipid accumulation score (0 = DMSO-like, 1 = nortriptyline-like); higher = stronger HSC inactivation (lipid re-accumulation), active = hit call of the paper
# Settings: 48 h
# Procedure: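 Primary lipid accumulation screen in primary human hepatic stellate cell myofibroblasts (donor 1, passage 8) in 384-well plates. 100 nL of library compound was pin-transferred into 30 µL medium in duplicate, and cells were treated for 48 h. The 'Scaled' score combines distance from plate baseline, toxicity and reproducibility penalties, and is normalised to nortriptyline (positive) and DMSO (negative) controls on each plate. A hit is defined as scaled >0.85 or among the top 3 wells per plate.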
# [1] = library stock concentration: 10 mM
# [2] = library stock concentration: 1 mM
# [3] = library stock concentration: 3.33 mM
# [4] = library stock concentration: 80 uM
# [5] = library stock concentration: 400 uM
# [6] = library stock concentration: 2 mM
compound,measurement,setting,value
CC(C(C)N1CC(=O)NC(=O)C1)N1CC(=O)NC(=O)C1 (stereo not drawn),scaled lipid accumulation score,library stock concentration: 17.7 mM,≤ -0.012
C=N[C@@H](C(=O)N[C@@H]1C(=O)N2[C@@H]1SC(C)(C)[C@@H]2C(=O)O)c1ccccc1 [Metampicillin sodium salt],scaled lipid accumulation score,,≤ 0
CC(=O)Oc1c(C)cccc1C(=O)O,scaled lipid accumulation score,[1],≤ 0
CCCCC[C@@](C)(O)/C=C/[C@@H]1[C@@H](C/C=C\CCCC(=O)OC)[C@@H](O)C[C@H]1O [15(R)-15-methyl Prostaglandin F2.alpha. methyl ester],scaled lipid accumulation score,[2],≤ 0
Cn1cc(CNCC2CCN(c3ncc(C(=O)NO)cn3)CC2)c2ccccc21 [listing 1 of 2 here],scaled lipid accumulation score,[1],0.985 (active)
Cn1cc(CNCC2CCN(c3ncc(C(=O)NO)cn3)CC2)c2ccccc21 [listing 2 of 2 here],scaled lipid accumulation score,[3],0.478
CN1CCc2c(c3ccccc3n2Cc2ccc(C(=O)NO)cc2)C1 [Tubastatin A],scaled lipid accumulation score,[3],≤ 0
same,scaled lipid accumulation score,[1],≤ 0
CN1CCc2c(c3ccccc3n2Cc2ccc(C(=O)NO)cc2)C1 [Tubastatin A HCl],scaled lipid accumulation score,[3],≤ 0
same,scaled lipid accumulation score,[1],0.218
O=C(C[S+]([O-])Cc1ccco1)NC/C=C\COc1cc(CN2CCCCC2)ccn1 (stereo not drawn) [Lafutidine],scaled lipid accumulation score,[3],≤ 0
same,scaled lipid accumulation score,[1],≤ 0
CC(COc1ccccc1Cc1ccccc1)N1CCCCC1.O=P(O)(O)O (stereo not drawn),scaled lipid accumulation score,[1],1.02 (active)
C=CCc1ccccc1OCC(O)CNC(C)C (stereo not drawn) [Alprenolol HCl],scaled lipid accumulation score,library stock concentration: 8 mM,0.203
C=CCc1ccccc1OCC(O)CNC(C)C (stereo not drawn) [Alprenolol hydrochloride],scaled lipid accumulation score,,0.634
same,scaled lipid accumulation score,[1],0.5
N=C(CC(O)COc1ccccc1-c1ccccc1)N1CCCCC1 (stereo not drawn),scaled lipid accumulation score,[1],0.781
O=c1ncc(F)c[nH]1 [5-fluoro-2-pyrimidone],scaled lipid accumulation score,[1],≤ 0
CC1CCN=C(N)C1 (stereo not drawn) [2-Imino-4-methylpiperidine (acetate)],scaled lipid accumulation score,[2],0.011
N#C/C(=C\c1ccc(O)c(O)c1)C(=O)NCCCCc1ccccc1,scaled lipid accumulation score,[1],≤ 0
CCCCCOc1ccccc1C(O)CC#CCCCC(=O)OC (stereo not drawn),scaled lipid accumulation score,[2],0.022
CNS(=O)(=O)CCc1ccc2[nH]cc(C3CCN(C)CC3)c2c1 [Naratriptan hydrochloride],scaled lipid accumulation score,[1],0.019
CNS(=O)(=O)CCc1ccc2[nH]cc(C3CCN(C)CC3)c2c1 [Naratriptan],scaled lipid accumulation score,[3],≤ 0
same,scaled lipid accumulation score,[1],≤ 0
CN1CCC[C@@H]1Cc1c[nH]c2ccc(CCS(=O)(=O)c3ccccc3)cc12 [Eletriptan hydrobromide],scaled lipid accumulation score,[1],0.624
Br.CN1CCC[C@@H]1Cc1c[nH]c2ccc(CCS(=O)(=O)c3ccccc3)cc12 [Eletriptan hydrobromide],scaled lipid accumulation score,[1],0.912 (active)
CN1CCC[C@@H]1Cc1c[nH]c2ccc(CCS(=O)(=O)c3ccccc3)cc12 [Eletriptan HBr],scaled lipid accumulation score,[3],0.194
same,scaled lipid accumulation score,[1],0.202
COC(=O)N[C@H](C(=O)N1CCC[C@H]1c1ncc(-c2ccc(-c3ccc(-c4cnc([C@@H]5CCCN5C(=O)[C@@H](NC(=O)OC)C(C)C)[nH]4)cc3)cc2)[nH]1)C(C)C [listing 1 of 2 here],scaled lipid accumulation score,[1],1.04 (active)
COC(=O)N[C@H](C(=O)N1CCC[C@H]1c1ncc(-c2ccc(-c3ccc(-c4cnc([C@@H]5CCCN5C(=O)[C@@H](NC(=O)OC)C(C)C)[nH]4)cc3)cc2)[nH]1)C(C)C [listing 2 of 2 here],scaled lipid accumulation score,[3],0.322
CCCCC[C@H](O)/C=C/[C@@H]1C2C[C@H](CCCCC(=O)O)O[C@@H]2C[C@H]1O (stereo partly drawn) [6.beta.-Prostaglandin I1],scaled lipid accumulation score,[2],0.004
CC(N)(Cc1ccc(O)c(O)c1)C(=O)O (stereo not drawn),scaled lipid accumulation score,[1],≤ 0
CC(C)CN1CCC(CNCc2ccc(C#CC(C)(C)O)s2)CC1,scaled lipid accumulation score,[1],0.671 (active)
Cc1c(C)c2c(c(C)c1O)CCC(C)(CCCC(C)C(=O)O)O2 (stereo not drawn),scaled lipid accumulation score,[2],≤ 0
C[C@H]1C[C@H]2[C@@H]3CCC4=CC(=O)C=C[C@]4(C)[C@H]3C(=O)C[C@]2(C)[C@@]1(O)C(=O)CO [Meprednisone],scaled lipid accumulation score,[3],0.055
same,scaled lipid accumulation score,[1],≤ 0
Cc1ccc(F)c(NC(=O)Nc2ccc(-c3cccc4[nH]nc(N)c34)cc2)c1 [listing 1 of 2 here],scaled lipid accumulation score,[1],1.08 (active)
Cc1cc(NC(=O)Nc2ccc(N(C)C)cc2)c2cc(F)cc(F)c2n1,scaled lipid accumulation score,[3],0.007
same,scaled lipid accumulation score,[1],0.001 and ≤ -0.006
Cc1ccc(F)c(NC(=O)Nc2ccc(-c3cccc4[nH]nc(N)c34)cc2)c1 [Linifanib (ABT-869)],scaled lipid accumulation score,[3],≤ 0
same,scaled lipid accumulation score,[1],≤ 0
Cc1ccc(F)c(NC(=O)Nc2ccc(-c3cccc4[nH]nc(N)c34)cc2)c1 [listing 2 of 2 here],scaled lipid accumulation score,[4],0.001
same,scaled lipid accumulation score,[5],≤ -0.009 and ≤ -0.005
same,scaled lipid accumulation score,[6],0.233 and 0.419
same,scaled lipid accumulation score,[1],0.446
CCCCCCCCCCCCC(=O)NC1CCOC1=O [N-tridecanoyl-L-Homoserine lactone],scaled lipid accumulation score,[2],≤ 0
COc1cccc(C=NCCN=Cc2cccc(OC)c2[O-])c1[O-].[Cl-].[Mn+3],scaled lipid accumulation score,[3],≤ 0
same,scaled lipid accumulation score,[1],0.234
Cc1ccc(/C=N/NC(=O)c2ccccc2Oc2ccccc2)o1,scaled lipid accumulation score,[1],≤ -0.001
CN(C)C(=O)n1nnnc1Cc1ccc(-c2ccccc2)cc1,scaled lipid accumulation score,[1],0.554
O=C(Nc1c[nH]nc1-c1nc2ccc(CN3CCOCC3)cc2[nH]1)NC1CC1 [listing 1 of 2 here],scaled lipid accumulation score,[4],0.613
same,scaled lipid accumulation score,[5],0.259
same,scaled lipid accumulation score,[6],0.562 and 0.591
same,scaled lipid accumulation score,[3],0.59
same,scaled lipid accumulation score,[1],0.791 and 0.755 and 0.681
O=C(Nc1c[nH]nc1-c1nc2ccc(CN3CCOCC3)cc2[nH]1)NC1CC1 [listing 2 of 2 here],scaled lipid accumulation score,[5],0.877 (active)
O=C(NC1CCOCC1)c1ccc(-c2cc(-c3c[nH]nc3-c3ccccn3)ccn2)cc1,scaled lipid accumulation score,[3],≤ 0
same,scaled lipid accumulation score,[1],≤ 0
CCCCC[C@H](O)/C=C/[C@H]1[C@@H]2CO[C@@H](C2)[C@@H]1C/C=C\CCCC(=O)O,scaled lipid accumulation score,[2],≤ 0
"O=P(O)(O)O[C@@H]1[C@H](O)[C@H](O)[C@@H](OP(=O)(O)O)[C@H](OP(=O)(O)O)[C@H]1O [D-myo-Inositol-1,4,5-triphosphate (sodium salt)]",scaled lipid accumulation score,[2],0.018
CN(C)CCCOc1nn(Cc2ccccc2)c2ccccc12 [Benzydamine hydrochloride],scaled lipid accumulation score,,0.652
same,scaled lipid accumulation score,library stock concentration: 5.8 mM,0.429
CN(C)CCCOc1nn(Cc2ccccc2)c2ccccc12.Cl [Benzydamine HCl],scaled lipid accumulation score,[1],1.08 (active)
CC(C)(OCc1nn(Cc2ccccc2)c2ccccc12)C(=O)O [Bindarit],scaled lipid accumulation score,[3],≤ 0
same,scaled lipid accumulation score,[1],≤ 0
CN(C)CCCOc1nn(Cc2ccccc2)c2ccccc12 [Benzydamine HCl],scaled lipid accumulation score,[3],0.13
"COc1cc2c(cc1Cc1cccc(Cl)c1F)c(=O)c(C(=O)O)cn2[C@H](CO)C(C)C [Elvitegravir (GS-9137, JTK-303)]",scaled lipid accumulation score,[3],≤ 0
same,scaled lipid accumulation score,[1],≤ 0
O=C(O)CCCCCCC1C(=O)N(Cc2ccccc2)C(=O)N1NCC(O)C1CCCCC1 (stereo not drawn),scaled lipid accumulation score,[2],≤ 0
CCCn1cc(-c2ccnc(NC3CCN(Cc4cccnc4)CC3)n2)c(C)n1,scaled lipid accumulation score,[1],0.91 (active)
COC(=O)C[C@](O)(CCCC(C)(C)O)C(=O)O[C@@H]1C(OC)=C[C@]23CCCN2CCc2cc4c(cc2[C@H]13)OCO4 [Homoharringtonine],scaled lipid accumulation score,[1],1.27 (active)
O=C1O/C(=C/Br)CCC1c1cccc2ccccc12 (stereo not drawn) [Bromoenol lactone],scaled lipid accumulation score,[2],≤ 0
O=c1[nH]c(C2CCCN2)nc2c1oc1ccc(Cl)cc12 (stereo not drawn),scaled lipid accumulation score,[4],≤ 0
same,scaled lipid accumulation score,[5],0.055
same,scaled lipid accumulation score,[6],≤ 0
same,scaled lipid accumulation score,[1],≤ 0
O=C(O)CCC/C=C\C[C@@H]1[C@@H](/C=C/[C@@H](O)C2CCCCC2)[C@H](O)C[C@@H]1O [15-cyclohexyl pentanor Prostaglandin F2.alpha.],scaled lipid accumulation score,[2],≤ 0
CCCCC/C=C\C/C=C\C/C=C\C/C=C\CCCCCC(=O)O [Adrenic Acid],scaled lipid accumulation score,[2],≤ 0
O=C(Nc1ccccc1-c1cn2c(CN3CCNCC3)csc2n1)c1cnc2ccccc2n1,scaled lipid accumulation score,[3],0.121
same,scaled lipid accumulation score,[1],0.384
CCOC(=O)[C@H](CCc1ccccc1)N[C@@H](C)C(=O)N1[C@H](C(=O)O)C[C@H]2CCCC[C@@H]21 [Trandolapril],scaled lipid accumulation score,[1],0.059 and 0.177
CCCCCC(=O)/C=C/[C@@H]1[C@@H](CCCCCCC(=O)O)[C@@H](O)C[C@H]1O [15-keto Prostaglandin F1.alpha.],scaled lipid accumulation score,[2],≤ 0
Cc1cnc(CNC(=O)c2c(=O)c3ccc(N4CCCN(C)CC4)nc3n3c2sc2ccccc23)cn1,scaled lipid accumulation score,[4],≤ 0
same,scaled lipid accumulation score,[5],≤ 0
same,scaled lipid accumulation score,[6],≤ 0
same,scaled lipid accumulation score,[1],≤ 0
CC(CN(C)C)CN1c2ccccc2Sc2ccccc21.O=C(O)C(O)C(O)C(=O)O (stereo not drawn) [Trimeprazine tartrate],scaled lipid accumulation score,library stock concentration: 4.5 mM,0.915 (active)
CC(CN(C)C)CN1c2ccccc2CCc2ccccc21.O=C(O)/C=C\C(=O)O (stereo not drawn) [Trimipramine maleate],scaled lipid accumulation score,[1],0.877 (active)
CCOC(=O)[C@H](CCc1ccccc1)N[C@H]1CCc2ccccc2N(CC(=O)O)C1=O [Benazepril hydrochloride],scaled lipid accumulation score,[1],≤ -0.027 and 0.038
CCOC(=O)[C@H](CCc1ccccc1)N[C@H]1CCc2ccccc2N(CC(=O)O)C1=O,scaled lipid accumulation score,[1],≤ 0
CC(CN(C)C)CN1c2ccccc2CCc2ccccc21 (stereo not drawn) [Trimipramine maleate],scaled lipid accumulation score,library stock concentration: 4.9 mM,0.715
same,scaled lipid accumulation score,[1],0.647
CC(CN(C)C)CN1c2ccccc2CCc2ccccc21 (stereo not drawn) [Trimipramine maleate salt],scaled lipid accumulation score,,0.27
CC(CN(C)C)CN1c2ccccc2Sc2ccccc21 (stereo not drawn) [Trimeprazine tartrate],scaled lipid accumulation score,,0.689
same,scaled lipid accumulation score,[1],0.834
CCOC(=O)[C@H](CCc1ccccc1)N[C@H]1CCc2ccccc2N(CC(=O)O)C1=O [Benazepril HCl],scaled lipid accumulation score,[3],≤ 0
same,scaled lipid accumulation score,[1],≤ 0
COc1ccc2c(c1)N(C[C@H](C)CN(C)C)c1ccccc1S2 [Methotrimeprazine maleat salt],scaled lipid accumulation score,,0.642
